Results reported in the supplement of paper PMC12350171.
Structures can show the parent of a compound that is named as a salt.

Legend:
Conditions in all cases: 20 µM
[1] = test system: Salmonella enterica typhimurium; assay: growth AUC normalised to DMSO control (fraction of control); higher = less growth inhibition, active = hit call of the paper
Outline: (§1)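 Pathogens passaged twice anaerobically were inoculated at a starting OD578 of 0.01 into pre-reduced mGAM plates with drug at 20 μM and 1% DMSO, sealed with breathable membranes. Haemophilus parainfluenzae medium was supplemented with hemin and NAD. OD578 was read hourly for 24 h, with three biological replicates. Growth-curve AUC was computed by the trapezoidal rule up to the exponential-to-stationary transition and normalised to DMSO controls on the same plate.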

Shigella flexneri = assay: as above
Outline: as §1

Vibrio cholerae = assay: as above
Outline: as §1

[2] = test system: Yersinia pseudotuberculosis; assay: as above
Outline: as §1

P. vulgatus RND KO = assay: growth AUC normalised to DMSO control (median) (fraction of control); higher = less growth inhibition, active = hit call of the paper
Outline: (§2)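 Area under the growth curve, calculated by the trapezoidal rule up to entry into stationary phase, was normalised to vehicle wells on the same plate. Strains had been passaged twice overnight without oxygen and then grown in mGAM in 96-well plates from OD578 0.01, each with an approved-drug library compound at 20 μM in 1% DMSO. OD578 was read hourly over 24 h in an anaerobic incubator, and the median of three biological replicates is given.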

P. vulgatus WT = assay: as above
Outline: as §2

[3] = test system: S. enterica typhimurium WT; assay: as above
Outline: as §2

[4] = test system: S. enterica typhimurium tolC KO; assay: as above
Outline: as §2

Measured: growth AUC normalised to DMSO control
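Throughout, for growth AUC normalised to DMSO control (median): active when median AUC fell below 0.1.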

CN1CCCN=C1/C=C/c1cccc(O)c1 [Oxantel pamoate]
inactive: [1] 1.01 | Shigella flexneri 1.02 | Vibrio cholerae 1.05 | [2] 1.02 | P. vulgatus RND KO 1.01 | P. vulgatus WT 0.992 | [3] 1.01 | [4] 1.01

COc1c2occc2c(OC)c2c(=O)cc(C)oc12 [Khellin]
inactive: [1] 1 | Shigella flexneri 1.05 | Vibrio cholerae 0.983 | [2] 1.01 | P. vulgatus RND KO 1 | P. vulgatus WT 1.02 | [3] 1.02 | [4] 0.985

CCOC(=O)OC(C)OC(=O)[C@@H]1N2C(=O)[C@@H](NC(=O)[C@H](N)c3ccccc3)[C@H]2SC1(C)C (some centres undefined) [Bacampicillin hydrochloride]
inactive: Vibrio cholerae 1 | [3] 0.154
active: [1] 0.00881 | Shigella flexneri 0.0323 | [2] 0.277 | [4] 0.0179

Cc1cccc(CN2CCN(C(c3ccccc3)c3ccc(Cl)cc3)CC2)c1 (centres undefined) [Meclozine dihydrochloride]
inactive: [1] 0.989 | Shigella flexneri 0.961 | Vibrio cholerae 0.885 | [2] 0.987 | P. vulgatus RND KO 1 | P. vulgatus WT 0.992 | [3] 1 | [4] 1

CN(Cc1cnc2nc(N)nc(N)c2n1)c1ccc(C(=O)N[C@@H](CCC(=O)O)C(=O)O)cc1 [Amethopterin]
inactive: [1] 0.983 | Shigella flexneri 0.948 | Vibrio cholerae 0.912 | [2] 0.982 | P. vulgatus WT 0.916 | [3] 0.997 | [4] 0.7

CCC(=O)OCC(=O)[C@@]1(OC(=O)CC)[C@@H](C)C[C@H]2[C@@H]3CCC4=CC(=O)C=C[C@]4(C)[C@@]3(Cl)[C@@H](O)C[C@@]21C [Beclomethasone dipropionate]
inactive: [1] 0.99 | Shigella flexneri 0.956 | Vibrio cholerae 0.965 | [2] 1.01 | P. vulgatus WT 0.972 | [3] 1.01 | [4] 0.975

Cc1onc(-c2ccccc2)c1C(=O)N[C@@H]1C(=O)N2[C@@H]1SC(C)(C)[C@@H]2C(=O)O [Oxacillin sodium]
inactive: [1] 0.975 | Shigella flexneri 1.03 | Vibrio cholerae 0.961 | P. vulgatus WT 0.151 | [3] 0.994
active: [2] 0.908 | [4] 0.0924

CC1(C)S[C@@H]2[C@H](NC(=O)[C@H](N)c3ccccc3)C(=O)N2[C@H]1C(=O)O [Ampicillin trihydrate]
active: [1] 0.00858 | Shigella flexneri 0.0549 | Vibrio cholerae 0.254 | [2] 0.0564 | P. vulgatus WT 0.0887 | [3] 0.0624 | [4] 0.0201

C[C@]1(Cn2ccnn2)[C@H](C(=O)O)N2C(=O)C[C@H]2S1(=O)=O [Tazobactam]
inactive: [1] 0.986 | Shigella flexneri 0.976 | Vibrio cholerae 0.972 | [2] 0.99 | P. vulgatus WT 0.57 | [3] 0.99 | [4] 1

CCN1CCN(C(=O)N[C@@H](C(=O)N[C@@H]2C(=O)N3[C@@H]2SC(C)(C)[C@@H]3C(=O)O)c2ccccc2)C(=O)C1=O [Piperacillin sodium salt]
active: Shigella flexneri 0.098 | Vibrio cholerae 0.63 | [2] 0.291 | P. vulgatus RND KO 0.0135 | P. vulgatus WT 0.0163 | [4] 0.00671
inactive: [3] 0.734

C#C[C@]1(O)CC[C@H]2[C@@H]3CCC4=CCCC[C@@H]4[C@H]3CC[C@@]21C [Lynestrenol]
inactive: [1] 0.997 | Shigella flexneri 0.973 | Vibrio cholerae 1.01 | [2] 0.972 | P. vulgatus RND KO 0.945 | P. vulgatus WT 0.976 | [3] 1.02 | [4] 1

C[C@@H](O)[C@H]1C(=O)N2C(C(=O)O)=C(SCCNC=N)C[C@H]12 [Imipenem]
inactive: [1] 1.02 | Vibrio cholerae 1 | [2] 0.967 | [3] 1 | [4] 0.996
active: Shigella flexneri 0.63

CCOC(=O)C1=C(C)NC(C)=C(C(=O)OC)C1c1cccc([N+](=O)[O-])c1 (centres undefined) [Nitrendipine]
inactive: [1] 1.04 | Shigella flexneri 1 | Vibrio cholerae 1.06 | [2] 1.01 | P. vulgatus RND KO 1.09 | P. vulgatus WT 1.04 | [3] 0.996 | [4] 0.982

CCCCOC(=O)c1ccc(N)cc1 [Butamben]
inactive: [1] 0.994 | Shigella flexneri 0.995 | Vibrio cholerae 0.989 | [2] 0.937 | P. vulgatus RND KO 1.03 | P. vulgatus WT 1.03 | [3] 0.998 | [4] 1.01

C[N+]1(C)CCC(=C(c2ccccc2)c2ccccc2)CC1 [Diphemanil methylsulfate]
inactive: [1] 0.987 | Shigella flexneri 1.01 | Vibrio cholerae 1.02 | [2] 1.02 | P. vulgatus RND KO 1.03 | P. vulgatus WT 1.02 | [3] 0.991 | [4] 1

COc1ccc2c(c1)c(CC(=O)O)c(C)n2C(=O)c1ccc(Cl)cc1 [Indomethacin]
active: Vibrio cholerae 0.448
inactive: Shigella flexneri 0.966 | [2] 1 | P. vulgatus RND KO 0.967 | P. vulgatus WT 1.01 | [3] 1.01 | [4] 0.974

CC(C)NC[C@H](O)COc1cccc2ccccc12 [(S)-(-)-Propranolol hydrochloride]
inactive: Shigella flexneri 0.997 | Vibrio cholerae 1.01 | [2] 0.996 | P. vulgatus RND KO 1.04 | P. vulgatus WT 1.06 | [3] 0.989 | [4] 0.986

CCN(CC)C(=S)SSC(=S)N(CC)CC [Disulfiram]
inactive: Shigella flexneri 0.968 | Vibrio cholerae 0.989 | [2] 0.97 | P. vulgatus RND KO 0.896 | P. vulgatus WT 1.07 | [3] 0.995 | [4] 1

CCn1cc(C(=O)O)c(=O)c2cnc(N3CCNCC3)nc21 [Pipemidic acid]
active: Shigella flexneri 0.113 | Vibrio cholerae 0.0338 | [2] 0.0731 | [4] 0.04
inactive: P. vulgatus RND KO 1.02 | P. vulgatus WT 0.996 | [3] 0.107

CCC1(c2ccccc2)C(=O)NCNC1=O [Primidone]
inactive: Shigella flexneri 0.971 | Vibrio cholerae 0.976 | [2] 0.951 | P. vulgatus RND KO 1 | P. vulgatus WT 1 | [3] 1 | [4] 0.997

O=c1cc(-c2ccc(O)c(O)c2)oc2cc(O)cc(O)c12 [Luteolin]
inactive: Shigella flexneri 1 | Vibrio cholerae 0.976 | [2] 0.978 | P. vulgatus RND KO 0.987 | P. vulgatus WT 1.02 | [3] 0.993 | [4] 0.878

Cc1onc(-c2c(F)cccc2Cl)c1C(=O)N[C@@H]1C(=O)N2[C@@H]1SC(C)(C)[C@@H]2C(=O)O [Flucloxacillin sodium]
active: [4] 0.0123
inactive: [1] 0.993 | Shigella flexneri 1.01 | Vibrio cholerae 0.999 | [2] 0.989 | P. vulgatus WT 0.132 | [3] 1.02

O=C(O)[C@H]1/C(=C/CO)O[C@@H]2CC(=O)N21 [Clavulanate potassium salt]
inactive: [1] 1.01 | Shigella flexneri 1.03 | Vibrio cholerae 1.08 | [2] 1.03 | P. vulgatus WT 1.12 | [3] 0.995 | [4] 0.999

NNc1nncc2ccccc12 [Hydralazine hydrochloride]
inactive: Shigella flexneri 1.04 | Vibrio cholerae 1.06 | [2] 1.03 | P. vulgatus RND KO 1.01 | P. vulgatus WT 1.04 | [3] 0.996 | [4] 0.992

CCOC(=O)O[C@]1(C(=O)COC(=O)CC)CC[C@H]2[C@@H]3CCC4=CC(=O)C=C[C@]4(C)[C@H]3[C@@H](O)C[C@@]21C [Prednicarbate]
inactive: [1] 1.01 | Shigella flexneri 1.03 | [2] 1 | P. vulgatus RND KO 1 | P. vulgatus WT 1.04 | [3] 0.992 | [4] 0.967

Nc1nc2ccc(OC(F)(F)F)cc2s1 [Riluzole hydrochloride]
inactive: [1] 1.01 | Shigella flexneri 0.993 | Vibrio cholerae 0.937 | [2] 0.984 | P. vulgatus RND KO 0.999 | [3] 0.979 | [4] 0.976

Clc1ccc(Cn2c(CN3CCCC3)nc3ccccc32)cc1 [Clemizole hydrochloride]
inactive: [1] 0.98 | Shigella flexneri 0.988 | Vibrio cholerae 0.922 | [2] 0.986 | P. vulgatus RND KO 0.902 | P. vulgatus WT 0.857 | [3] 0.997 | [4] 0.949

Cn1c(=O)c2[nH]cnc2n(C)c1=O [Aminophylline]
inactive: Shigella flexneri 1.03 | Vibrio cholerae 1.03 | [2] 0.979 | P. vulgatus RND KO 1.03 | P. vulgatus WT 1.05 | [3] 0.993 | [4] 1.01

COC1=CC(=O)C[C@@H](C)[C@]12Oc1c(Cl)c(OC)cc(OC)c1C2=O [Griseofulvin]
inactive: Shigella flexneri 0.998 | Vibrio cholerae 0.99 | [2] 1.03 | P. vulgatus RND KO 0.99 | P. vulgatus WT 0.976 | [3] 1 | [4] 0.996
